# Assay results taken from ChEMBL document CHEMBL4513216, “Probing the Open Global Health Chemical Diversity Library for Multistage-Active Starting Points for Next-Generation Antimalarials” (ACS Infect Dis, 2020).
# Out of some 69,000 compounds screened, about 8,600 (12%) showed an effect of 50% or more. Shown is part of a subset that was picked to be rich in strong results.
# Tested on: Plasmodium berghei
# Test: Screen against P. berghei liver stage (PbLuc), transformed with Luciferase, at 10uM
# Format: functional, HepG2
# Details: tested at 10 uM
row,Compound,INHIBITION [%]
1,COc1ccccc1C(=O)N1CC(=O)N(Cc2ccco2)CC(O)C1 (stereo unspecified),26.8
2,CC1CN(CC(=O)NC2CCCC2)CCN1c1ccc2nncn2n1 (stereo unspecified),50.4
3,Cc1ccc(OCCNc2cccc(C(=O)N3CCOCC3)c2)cc1,-17.3
4,Cc1ccc(S(=O)(=O)N2CCC(c3n[nH]cc3C)C2)cc1 (stereo unspecified),32.8
5,CN(Cc1ccccc1)C(=O)CCN1C[C@H](C2CC2)[C@@H](N(C)C)C1,14.9
6,O=C(NC1CCC1)[C@H]1C[C@@H]2[C@@H](C1)OCCN2CC1CC1,36.4
7,CC1N(C)C(=O)COC12CCN(C(=O)Cc1ccsc1)CC2 (stereo unspecified),77.7
8,FC(F)(F)Cn1cc(NCc2cscn2)cn1,62
9,Cc1csc(CCNC(=O)N2CCC(NC(=O)OC(C)(C)C)CC2)n1,13.3
10,O=C(CSc1ccncc1)N1CCC2(CC1)c1ccccc1CC2O (stereo unspecified),-16.8
11,CCN1Cc2cc(F)ccc2N(C(C)=O)CCC1=O,23
12,CC(NCC1=Cc2cc(Cl)ccc2OC1)c1nnc2n1CCCC2 (stereo unspecified),0.139
13,Cc1ncsc1C(=O)NCc1ccnc(OCC(F)(F)F)c1,73.05
14,O=C(C1=CCCC1)N1CCO[C@H]2[C@@H](Oc3ccccn3)CC[C@@H]21,30.1
15,Cc1nc(CN2CCCN(Cc3nccn3C(C)C)CC2)no1,29.7
16,O=C(CCc1nc(Cl)n[nH]1)NC1CCCN(C2Cc3ccccc3C2)C1 (stereo unspecified),35.1
17,Fc1cnc(N2CCO[C@H]3CN(CC4CCOC4)C[C@H]32)nc1 (stereo partly specified),43.1
18,CCO[C@H]1CO[C@@]2(CCN(Cc3ccc4c(c3)OCO4)C2)C1,-20.8
19,Cn1cc(CN2CCc3ncnc(N4CCCC4)c3CC2)cn1,30.5
20,Cc1ccc(C(NC(=O)C2CCC(O)CC2)c2cccnc2)cc1C (stereo unspecified),7.84
21,O=C(C1CC1)N1CC2(CCN(CC3CC3)CC2)c2cc(F)ccc21,-15.9
22,CC(=O)N1CCC2(CCCN(S(=O)(=O)c3ccccc3)C2)C1 (stereo unspecified),-60.3

row,Compound,INHIBITION [%]
1,CCc1noc(C(C)N(C)CC(=O)Nc2ccc(C)cc2)n1 (stereo unspecified),27.6
2,O=S(=O)(c1ccc(Cl)s1)N1CCN(Cc2nc(-c3ccco3)cs2)CC1,86.6
3,CN(C)C(c1ccccn1)C1CCC(CNC(=O)C2CCCC2)CC1 (stereo unspecified),14.6
4,CN(C)C(=O)COCc1cncc2c1CCN(Cc1ccccc1)C2,-45.5
5,CC(C)[C@@H]1CN(C(=O)NCc2ccco2)C[C@H]1N(C)C,31.4
6,Cc1nn(-c2ccccc2)cc1C(=O)N1CCCC(n2cccn2)C1 (stereo unspecified),66.4
7,CNC(=O)[C@@H]1C[C@@H](n2cc(-c3ccc(Cl)cc3)nn2)CN1,43.9
8,Cn1ncc(NC(=O)Cn2ccc(-c3ccc(F)cc3)n2)n1,52.2
9,COc1ccc(F)cc1C(=O)N(C)[C@@H]1CC[C@@H](O)[C@@H]1O,-42
10,CC(C)[C@@H]1CN(CC(=O)NCc2ccco2)C[C@H]1NS(=O)(=O)N(C)C,27.8
11,COc1nccnc1-c1cc(NC2CCNCC2)nc2[nH]ccc12,-2.69
12,COCc1nc(-c2ccnc(N3CCNCC3)n2)no1,38.3
13,CC(=O)N1CCn2c(C(=O)N(C)C)cnc2C1,47.8
14,CC(C)C(=O)Nc1cccc(CNC(=O)CSCc2ccccn2)c1,24.2
15,CCCN(CC(=O)N(C)C)C(=O)c1ccc(-c2nc(C)cs2)cc1,18.9
16,O=C(c1ccccn1)N1CCC(S(=O)(=O)c2ccccc2)C1 (stereo unspecified),45.5
17,NC(=O)CN1CCCC(c2cncc(Nc3ncccn3)n2)C1 (stereo unspecified),59
18,CS(=O)(=O)CCC(=O)Nc1nccn1Cc1ccccc1Cl,53.5
19,CC(C)n1nc2c(cc1=O)CN(c1ncnc3sccc13)CC2,88.5
20,CCn1ccnc1CN1CCN(CC(=O)NC(C2CC2)C2CC2)CC1,51.85
21,Cc1nn(C)c(N(C)C)c1CNCC(O)COc1cccc(F)c1 (stereo unspecified),83.2
22,CC(C)c1cc(O)nc(C2CCCN2C(=O)C(C)(C)C)n1 (stereo unspecified),23.2

row,Compound,INHIBITION [%]
1,O=C(CCC(=O)N1CCc2[nH]c3ccccc3c2C1)NCc1ccco1,1.41
2,Cc1cnc(CN(C)C2CCN(CC(=O)Nc3nccs3)C2)o1 (stereo unspecified),9.14
3,Cc1nc(CN2CCC3(CCCN(Cc4cccnc4)C3)C2=O)cs1 (stereo unspecified),36.2
4,O=C(c1cccs1)N1CCC2(CC1)CCN(S(=O)(=O)C1CC1)CC2,45.7
5,CN(C)C(=O)CO[C@H]1CN(Cc2cccc(F)c2)[C@@H]2CCCO[C@H]12,43.1
6,CCCS(=O)(=O)N1CCN(c2ccnc(N3CCCCC3)n2)CC1,59.8
7,COCC(=O)N1CCc2c(nnn2C)C1COCCN1CCCC1 (stereo unspecified),29
8,COCCNc1cc(-c2ccccc2CCN)c2cc[nH]c2n1,25.8
9,CCOC(=O)N1CC2(CCNCC2)c2cc(Cl)ccc21,21.1
10,OCc1cc2ccccc2nc1N1CCCCC1,53.1
11,O=C(NCCc1ccccc1)NCCN1CCC(c2cccs2)CC1,38
12,Cc1ccc(N2CC[C@H]3OCC[C@@]3(C(=O)N3CCCO3)C2)nn1,25.3
13,CN(Cc1ccco1)[C@@H]1CN(Cc2cnn(C)c2)[C@@H]2CCCO[C@H]12,38.1
14,CS(=O)(=O)CC(=O)N1C[C@H]2CCC[C@@]2(COCc2ccccn2)C1,25
15,CC(C)CC(C)NC1CCN(c2cccc(-c3cscn3)c2)CC1 (stereo unspecified),34.1
16,O=C(Cn1ccnc1)N1C[C@@H]2CC[C@H](Oc3ccccc3)[C@@H]2C1,24.5
17,CCNC(=O)[C@@H]1C[C@H](N)CN1C1CCN(c2ccccc2OC)CC1,55.4
18,CC(Cn1ccnc1)NC(=O)N(C)Cc1ccsc1 (stereo unspecified),57.4
19,Cc1cc(CNc2ccnn2CC(C)C)ccc1-n1cncn1,89.7
20,CC1CN(C(=O)Nc2ccc(Cl)c(C(=O)NC3CC3)c2)CC(C)(C)O1 (stereo unspecified),31.9
21,O=C1N(c2cncnc2)CCC12CCCN(Cc1ccccn1)C2 (stereo unspecified),-11.5
22,Cc1ccc(CN2CCc3onc(C(=O)Nc4cccnc4)c3C2)o1,-12.2

row,Compound,INHIBITION [%]
1,CS(=O)(=O)N1CC[C@H]2O[C@H](C(=O)NCCc3ccncc3)CC[C@H]21,-35.9
2,CN(C)CCN1CCCC12CCCN(Cc1ccoc1)C2 (stereo unspecified),21.6
3,Cc1cc(C)n(C2=NC(NCCCO)c3c(sc4c3CCCC4)N2)n1 (stereo unspecified),79.7
4,Cn1cccc1-c1cc(C(=O)NCCCc2csc(N)n2)[nH]n1,35
5,COCc1nn(CC2CC2)c2c1CN(Cc1cccs1)CC2,-97.2
6,CC(=O)Nc1ccc(Cl)c(C(=O)N(C)C(C)c2ccncn2)c1 (stereo unspecified),32.2
7,CN(C)C(=O)[C@@H]1C[C@@H]2CCN(C3CCOCC3)C[C@H]2O1,21.4
8,CCn1ccnc1CN(C)c1cc(C2CC2)ncn1,52.6
9,COCCN1CCOCC12CCN(c1cnccn1)CC2,42.1
10,CN1CCC(N2CCOC[C@H]2c2nc(C(C)(C)C)c[nH]2)CC1,49.5
11,COc1ccc(-n2ccc(C(=O)NCCN3CCCCC3C)n2)cc1 (stereo unspecified),44.8
12,c1cc(CN2CCO[C@H]3[C@H](OCCN4CCCC4)CC[C@@H]32)ccn1,38.2
13,COc1ccc(C(=O)NCCN2CCC(c3cccs3)CC2)cc1OC,17.1
14,Cc1cc(NCCNc2cccnc2)nc(N)n1,36.8
15,CC(C)OCCC(=O)NCC(O)c1c(Cl)cccc1Cl (stereo unspecified),17.8
16,CC(C)[C@@H]1CN(c2ccc(F)cn2)C[C@H]1NS(C)(=O)=O,30.9
17,Cc1cc(C)c2c(c1)C1(CC(=O)Nc3c1cnn3C(C)C)C(=O)N2 (stereo unspecified),-20.5
18,COc1cc(C)c(C(C)Nc2ncc(C(N)=O)cc2Cl)cc1OC (stereo unspecified),-37.7
19,Cn1ccnc1C(O)c1ccccc1N1CCN(Cc2cccs2)CC1 (stereo unspecified),15.605
20,Cc1ncc(C(=O)N2CC(C(=O)N3CCCCCC3)C2)c(C)n1,27.7045
21,CCN(CC)c1nc2ccsc2c(=O)n1CCC(=O)NCc1ccco1,55.7
22,Cc1cc(C(=O)NCCN2CCCc3ccccc32)[nH]n1,48.8

row,Compound,INHIBITION [%]
1,Cc1cnn(CCNCc2csc(-c3ccc(C(N)=O)cc3)n2)c1,43.6
2,CC(C)(C)c1nc(C(C)(C)NC(=O)C2CC(=O)N(CC3CC3)C2)no1 (stereo unspecified),-17.6
3,CSC(C)C(=O)NS(=O)(=O)c1ccc(F)c(C(F)(F)F)c1 (stereo unspecified),25
4,O=S(=O)(C1CC1)N1C[C@@H]2CN(Cc3ccoc3)CCO[C@@H]2C1,-64.1
5,CN(C)CCN1CCN(Cc2cccs2)Cc2cccnc21,7.53
6,O=c1[nH]ncc(NCCOc2cccc(Br)c2)c1Cl,15.6
7,O=C1OCCN1Cc1nc(C2(c3ccc(F)cc3)CCOC2)no1 (stereo unspecified),-73.4
8,CNC(=O)c1cccc(CNC(C)c2ccc(F)cc2N(C)C)c1 (stereo unspecified),66.8
9,c1ccc2oc(CCCN3CCOC(Cn4cncn4)C3)nc2c1 (stereo unspecified),47.1
10,Cc1ccc(CN(CCN(C)C)Cc2c(C)nc3sccn23)o1,27.675
11,COCC1CC2(CCN(C(N)=O)CC2)CN1Cc1csc(C)n1 (stereo unspecified),41
12,O=C(C1CC1)N1CCC(c2nc(O)c3c(n2)CCN(C2CCCC2)C3)C1 (stereo unspecified),22.7
13,Cc1occc1C(=O)Nc1cccc(C(=O)OCC2CCCN2)c1 (stereo unspecified),-24.7
14,OCCN1CCCC(c2nccnc2Oc2ccccc2)C1 (stereo unspecified),-3.31
15,CN(C)Cc1cncc2c1CCN(Cc1ccoc1)C2,24.9
16,CN(C)C(=O)[C@H]1C[C@H]2OCC[C@H]2N(Cc2ccc3ccccc3n2)C1,25.2
17,Cc1noc(C)c1CN(C)CCc1nc(-c2cccc(Cl)c2)no1,88.1
18,CC(C)C(=O)N1CCCC(c2ncncc2-c2ccncc2)C1 (stereo unspecified),48.3
